Assay results from PubChem BioAssay (EPA / NIEHS).
Inconclusive results are not listed. The source made the active and inactive calls. The calls were made as follows, unless noted: active = hit-call score of the fitted dose curve at least 0.9, where 1 is the maximum; inconclusive = response in the unintended direction; inactive = score below 0.9.

Key:
[1] = BSK_4H_Eotaxin3: BioMAP Diversity Plus: 4H Assay for Eotaxin 3 Biomarker Activity (AID 2283000; active = hit-call score of the fitted dose curve at least 0.9, where 1 is the maximum; inactive = score below 0.9); details: primary human endothelial cells (HUVEC); actives raise or lower the signal
How it was run: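 HUVEC, 24 h post-dose, ELISA for Eotaxin-3/CCL26. Gain or loss of signal fitted bidirectionally vs DMSO baseline.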

[2] = target: human Peroxisome Proliferator-activated Receptor alpha (PPARa), PPARA (gene 5465) (UniProt Q07869); assay: ATG_PPARa_TRANS: Attagene TRANS-FACTORIAL HepG2 Assay for human Peroxisome Proliferator-activated Receptor alpha (PPARa) (AID 2283001);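 as to AC50: potency for gain of reporter signal over DMSO so agonist or activator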
human Peroxisome Proliferator-activated Receptor alpha (PPARa), PPARA (gene 5465), sequence (Q07869 whole entry, looked up): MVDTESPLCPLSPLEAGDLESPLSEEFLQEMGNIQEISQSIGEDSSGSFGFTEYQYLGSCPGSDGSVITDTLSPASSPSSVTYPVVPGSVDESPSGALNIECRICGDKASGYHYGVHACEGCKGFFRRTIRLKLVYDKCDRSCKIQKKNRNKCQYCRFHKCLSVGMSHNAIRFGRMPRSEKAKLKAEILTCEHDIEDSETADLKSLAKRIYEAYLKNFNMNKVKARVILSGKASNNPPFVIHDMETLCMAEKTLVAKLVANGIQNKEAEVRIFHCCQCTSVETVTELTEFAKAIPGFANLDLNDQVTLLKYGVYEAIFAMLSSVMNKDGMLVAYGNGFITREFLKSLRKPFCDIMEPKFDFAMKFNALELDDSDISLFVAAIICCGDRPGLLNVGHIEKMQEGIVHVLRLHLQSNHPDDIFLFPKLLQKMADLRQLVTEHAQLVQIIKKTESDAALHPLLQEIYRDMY
How it was run: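 HepG2, transient MRTU transfection, 24 h treatment. RT-PCR → FAM labelling → capillary electrophoresis. Fit vs DMSO, positive direction.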

[3] = target: human Peroxisome Proliferator-activated Receptor delta (PPARd), PPARD (gene 5467) (UniProt Q03181); assay: ATG_PPARd_TRANS: Attagene TRANS-FACTORIAL HepG2 Assay for human Peroxisome Proliferator-activated Receptor delta (PPARd) (AID 2283002)
human Peroxisome Proliferator-activated Receptor delta (PPARd), PPARD (gene 5467), sequence (Q03181 whole entry, looked up, the tested form may be a part): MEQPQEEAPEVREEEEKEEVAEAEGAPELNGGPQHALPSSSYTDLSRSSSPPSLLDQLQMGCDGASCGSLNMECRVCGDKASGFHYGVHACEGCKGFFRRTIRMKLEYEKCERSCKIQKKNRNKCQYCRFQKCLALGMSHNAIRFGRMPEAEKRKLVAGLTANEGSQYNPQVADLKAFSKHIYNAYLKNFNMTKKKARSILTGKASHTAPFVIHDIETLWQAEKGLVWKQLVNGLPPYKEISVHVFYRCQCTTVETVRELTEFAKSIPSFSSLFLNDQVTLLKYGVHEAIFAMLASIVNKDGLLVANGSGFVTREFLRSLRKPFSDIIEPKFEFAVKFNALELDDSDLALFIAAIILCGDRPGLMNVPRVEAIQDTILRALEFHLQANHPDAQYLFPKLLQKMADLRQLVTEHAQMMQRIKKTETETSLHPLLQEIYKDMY
How it was run: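 HepG2 cells transiently transfected with GAL4-UAS multiplexed reporter units driven by exogenous chimeric NR-GAL4 proteins; 24 h compound exposure. Reporter mRNA measured by RT-PCR, 6-FAM primer extension, HpaI digestion and capillary electrophoresis; gain of signal fitted relative to DMSO.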

[4] = target: Peroxisome proliferator-activated receptor gamma (Homo sapiens) (UniProt P37231); assay: ATG_PPARg_TRANS: Attagene TRANS-FACTORIAL HepG2 Assay for human Peroxisome Proliferator-activated Receptor-gamma (PPARg) (AID 2283007)
Peroxisome proliferator-activated receptor gamma (Homo sapiens), sequence (P37231 whole entry, looked up, the tested form may be a part): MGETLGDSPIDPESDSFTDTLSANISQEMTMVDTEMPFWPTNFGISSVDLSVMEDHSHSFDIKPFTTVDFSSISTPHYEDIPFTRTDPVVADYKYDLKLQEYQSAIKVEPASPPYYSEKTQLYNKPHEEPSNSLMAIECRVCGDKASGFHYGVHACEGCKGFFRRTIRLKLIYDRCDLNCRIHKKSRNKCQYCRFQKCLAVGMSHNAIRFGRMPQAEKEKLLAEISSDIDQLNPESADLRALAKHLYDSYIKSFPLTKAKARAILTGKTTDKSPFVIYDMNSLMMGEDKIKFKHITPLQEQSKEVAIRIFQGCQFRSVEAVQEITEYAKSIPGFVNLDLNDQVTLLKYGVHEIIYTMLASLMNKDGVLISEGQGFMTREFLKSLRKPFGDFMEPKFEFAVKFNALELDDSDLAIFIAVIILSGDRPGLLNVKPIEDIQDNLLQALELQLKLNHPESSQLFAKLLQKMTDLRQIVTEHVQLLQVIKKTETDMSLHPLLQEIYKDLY
How it was run: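 Liver-derived HepG2 cells expressing an exogenous NR-Gal4 chimera alongside GAL4-UAS reporter genes; 24 h exposure. Fluorescence of reporter RT-PCR products, separated by capillary electrophoresis, gives mRNA induction relative to DMSO.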

[5] = target: Nuclear receptor subfamily 1 group I member 2 (Homo sapiens) (UniProt O75469); assay: ATG_PXR_TRANS: Attagene TRANS-FACTORIAL HepG2 Assay for human Pregnane X Receptor (PXR) (AID 2283008)
Nuclear receptor subfamily 1 group I member 2 (Homo sapiens), sequence (O75469 whole entry, looked up, the tested form may be a part): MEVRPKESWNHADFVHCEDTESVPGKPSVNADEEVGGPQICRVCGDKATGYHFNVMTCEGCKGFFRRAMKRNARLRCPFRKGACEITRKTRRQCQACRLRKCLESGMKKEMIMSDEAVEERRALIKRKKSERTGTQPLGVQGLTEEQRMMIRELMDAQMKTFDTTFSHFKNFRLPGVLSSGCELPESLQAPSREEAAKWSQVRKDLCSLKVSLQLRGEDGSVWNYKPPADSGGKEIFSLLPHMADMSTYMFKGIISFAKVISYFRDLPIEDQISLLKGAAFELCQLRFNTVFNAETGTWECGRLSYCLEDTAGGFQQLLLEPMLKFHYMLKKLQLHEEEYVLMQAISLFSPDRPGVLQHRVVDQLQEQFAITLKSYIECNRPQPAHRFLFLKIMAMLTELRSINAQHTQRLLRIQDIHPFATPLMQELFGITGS
How it was run: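 Transient HepG2 transfectants carrying multiplexed reporter transcription units; PXR activity read through a Gal4 chimera. 24 h exposure. RT-PCR/CE fluorescence; upward curve fit referenced to DMSO.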

[6] = target: Retinoic acid receptor RXR-alpha (Homo sapiens) (UniProt P19793); assay: ATG_RXRa_TRANS: Attagene TRANS-FACTORIAL HepG2 Assay for human Retinoid X Receptor alpha (RXRa) (AID 2283012)
Retinoic acid receptor RXR-alpha (Homo sapiens), sequence (P19793 whole entry, looked up, the tested form may be a part): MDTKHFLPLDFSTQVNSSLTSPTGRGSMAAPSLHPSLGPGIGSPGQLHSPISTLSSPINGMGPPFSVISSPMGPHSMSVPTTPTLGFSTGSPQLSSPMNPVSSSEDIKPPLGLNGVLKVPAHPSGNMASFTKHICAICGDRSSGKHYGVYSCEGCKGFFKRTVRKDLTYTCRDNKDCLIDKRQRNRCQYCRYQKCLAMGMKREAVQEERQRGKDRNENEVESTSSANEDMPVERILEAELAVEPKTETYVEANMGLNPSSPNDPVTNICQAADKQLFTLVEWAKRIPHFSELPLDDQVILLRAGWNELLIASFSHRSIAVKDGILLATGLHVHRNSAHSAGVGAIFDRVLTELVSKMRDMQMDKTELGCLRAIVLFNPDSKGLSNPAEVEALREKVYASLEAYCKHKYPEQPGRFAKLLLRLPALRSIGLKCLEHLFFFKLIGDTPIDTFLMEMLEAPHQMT
How it was run: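 Measures exogenous chimeric NR-GAL4 activity in transfected HepG2 liver cells after 24 h of dosing. Induced reporter mRNA was detected by RT-PCR with capillary electrophoresis, and gain of signal was analysed against DMSO.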

[7] = target: human Retinoid X Receptor beta (RXRb), RXRB (gene 6257) (UniProt P28702); assay: ATG_RXRb_TRANS: Attagene TRANS-FACTORIAL HepG2 Assay for human Retinoid X Receptor beta (RXRb) (AID 2283013)
human Retinoid X Receptor beta (RXRb), RXRB (gene 6257), sequence (P28702 whole entry, looked up, the tested form may be a part): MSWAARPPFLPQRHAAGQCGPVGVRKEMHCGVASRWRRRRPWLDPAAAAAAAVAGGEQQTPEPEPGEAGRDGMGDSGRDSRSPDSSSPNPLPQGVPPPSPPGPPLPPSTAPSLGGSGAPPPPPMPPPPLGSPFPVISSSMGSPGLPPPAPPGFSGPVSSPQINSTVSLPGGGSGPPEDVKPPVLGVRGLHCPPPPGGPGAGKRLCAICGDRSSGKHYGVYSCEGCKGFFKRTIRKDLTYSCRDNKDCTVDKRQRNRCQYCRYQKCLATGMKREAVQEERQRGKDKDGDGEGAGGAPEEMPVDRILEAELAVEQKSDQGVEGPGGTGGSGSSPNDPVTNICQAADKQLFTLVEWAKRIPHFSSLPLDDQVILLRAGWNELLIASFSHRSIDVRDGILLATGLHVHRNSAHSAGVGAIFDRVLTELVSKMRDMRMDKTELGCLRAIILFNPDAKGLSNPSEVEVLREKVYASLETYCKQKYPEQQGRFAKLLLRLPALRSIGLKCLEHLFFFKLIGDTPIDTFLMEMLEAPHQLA
How it was run: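 Chimeric receptor-Gal4 activity was assessed in transiently transfected human HepG2 cells after 24 h exposure. Transcripts from GAL4-UAS reporters were quantified by fluorescent RT-PCR and capillary electrophoresis, with DMSO as negative control and baseline.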

[8] = read-out: E-selectin (Homo sapiens) (UniProt P16581); assay: BSK_3C_Eselectin: BioMAP Diversity Plus: 3C Assay for Eselectin Biomarker Activity (AID 2283015; active = hit-call score of the fitted dose curve at least 0.9, where 1 is the maximum; inactive = score below 0.9); details: primary human endothelial cells (HUVEC); actives raise or lower the signal
How it was run: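 Primary human umbilical vein endothelial cells (3C system) were dosed with chemical and cell-surface E-selectin measured by ELISA 24 h later. Bidirectional curve fitting used DMSO as negative control and baseline.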

[9] = read-out: Interleukin-1 alpha (IL1a), IL1A (gene 3552); assay: BSK_BE3C_IL1a: BioMAP Diversity Plus: BE3C Assay for Interleukin-1 alpha (IL1a) Biomarker Activity (AID 2283016; active = hit-call score of the fitted dose curve at least 0.9, where 1 is the maximum; inactive = score below 0.9); details: primary human bronchial epithelial cells; actives raise or lower the signal
How it was run: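 Signal from IL-1a ELISA, taken 24 h after chemical dosing of human bronchial epithelial cells, is compared with DMSO as baseline using bidirectional curve fitting.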

[10] = read-out: Monocyte Chemoattractant Protein-1 (MCP1), CCL2 (gene 6347); assay: BSK_3C_MCP1: BioMAP Diversity Plus: 3C Assay for Monocyte Chemoattractant Protein-1 (MCP1) Biomarker Activity (AID 2283017; active = hit-call score of the fitted dose curve at least 0.9, where 1 is the maximum; inactive = score below 0.9); details: primary human endothelial cells (HUVEC); actives raise or lower the signal
How it was run: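 Primary human umbilical vein endothelial cells (3C system) were exposed to test chemical for 24 h, after which MCP-1 was quantified by ELISA. Activity was fitted bidirectionally against DMSO as negative control and baseline.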

[11] = read-out: Human Leukocyte Antigen - DR isotype (HLADR), HLA-DRA (gene 3122); assay: BSK_3C_HLADR: BioMAP Diversity Plus: 3C Assay for Human Leukocyte Antigen - DR isotype (HLADR) Biomarker Activity (AID 2283019; active = hit-call score of the fitted dose curve at least 0.9, where 1 is the maximum; inactive = score below 0.9); details: primary human endothelial cells (HUVEC); actives raise or lower the signal
How it was run: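 Primary human umbilical vein endothelial cells (3C system) were dosed with compound and cell-surface HLA-DR was quantified by ELISA at 24 h. Activity was fitted bidirectionally against DMSO as negative control and baseline.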

[12] = read-out: Intercellular Adhesion Molecule 1 (ICAM1), ICAM1 (gene 3383); assay: BSK_3C_ICAM1: BioMAP Diversity Plus: 3C Assay for Intercellular Adhesion Molecule 1 (ICAM1) Biomarker Activity (AID 2283003; active = hit-call score of the fitted dose curve at least 0.9, where 1 is the maximum; inactive = score below 0.9); details: primary human endothelial cells (HUVEC); actives raise or lower the signal
How it was run: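 Chemicals are dosed onto primary human umbilical vein endothelium (3C system). After 24 h, ICAM-1 is measured by ELISA, and responses are fitted bidirectionally relative to DMSO.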

[13] = target: human Retinoic Acid Receptor beta (RARb), RARB (gene 5915) (UniProt P10826); assay: ATG_RARb_TRANS: Attagene TRANS-FACTORIAL HepG2 Assay for human Retinoic Acid Receptor beta (AID 2283004)
How it was run: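 HepG2 cells transiently transfected with multiplexed GAL4-UAS reporter units expressing chimeric NR–Gal4 fusions; 24 h compound exposure. Reporter mRNA quantified by RT-PCR, 6-FAM labelling, HpaI digestion and capillary electrophoresis; gain-of-signal fitted against DMSO baseline.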

[14] = BSK_3C_Proliferation: Cell Proliferation Assessment in the BioMAP Diversity Plus: 3C Assay (AID 2283006; active = hit-call score of the fitted dose curve at least 0.9, where 1 is the maximum; inactive = score below 0.9); details: primary human endothelial cells (HUVEC)
How it was run: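 Cells (human umbilical vein endothelial, sub-confluent) receive test chemical; after 48 h they are fixed in 10% trichloroacetic acid, stained with 0.1% SRB and read at 560 nm. Activity is referenced to DMSO, fitting increases and decreases.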

[15] = target: human Retinoic Acid Receptor gamma (RARg), RARG (gene 5916) (UniProt P13631); assay: ATG_RARg_TRANS: Attagene TRANS-FACTORIAL HepG2 Assay for human Retinoic Acid Receptor gamma (RARg) (AID 2283009)
human Retinoic Acid Receptor gamma (RARg), RARG (gene 5916), sequence (P13631 whole entry, looked up, the tested form may be a part): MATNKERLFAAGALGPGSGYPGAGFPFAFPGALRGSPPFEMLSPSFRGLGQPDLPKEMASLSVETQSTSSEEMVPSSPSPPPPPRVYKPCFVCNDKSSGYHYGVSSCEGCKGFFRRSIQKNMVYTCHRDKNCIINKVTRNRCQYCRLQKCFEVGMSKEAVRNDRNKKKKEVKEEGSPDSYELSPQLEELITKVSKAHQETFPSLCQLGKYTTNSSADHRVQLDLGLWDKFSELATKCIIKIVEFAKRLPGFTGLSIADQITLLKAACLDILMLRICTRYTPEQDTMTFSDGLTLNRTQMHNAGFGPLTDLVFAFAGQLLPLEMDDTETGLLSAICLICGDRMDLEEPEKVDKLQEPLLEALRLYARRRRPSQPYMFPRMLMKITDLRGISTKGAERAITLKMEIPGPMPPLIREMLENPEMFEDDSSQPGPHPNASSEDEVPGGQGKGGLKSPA
How it was run: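 TRANS format measured activity of exogenous NR-GAL4 fusion (RARg) in transfected HepG2 liver cells after 24 h dosing. Induced reporter RNA was detected by RT-PCR/capillary electrophoresis fluorescence, analysed in the positive direction against DMSO.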

[16] = target: human Thyroid Receptor alpha (THRa1), THRA (gene 7067) (UniProt P10827); assay: ATG_THRa1_TRANS: Attagene TRANS-FACTORIAL HepG2 Assay for human Thyroid Receptor alpha (THRa1) (AID 2283014)
How it was run: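 HepG2 cells transiently transfected with multiplexed GAL4-UAS reporter units for exogenous chimeric THRa1-Gal4; reporter mRNA measured 24 h after dosing by RT-PCR, 6-FAM labelling, HpaI digestion and capillary electrophoresis. Gain-of-signal fitted versus DMSO baseline.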

[17] = target: human RAR-related Orphan Receptor beta (RORb), RORB (gene 6096) (UniProt Q92753); assay: ATG_RORb_TRANS: Attagene TRANS-FACTORIAL HepG2 Assay for human RAR-related Orphan Receptor beta (RORb) (AID 2283010)
human RAR-related Orphan Receptor beta (RORb), RORB (gene 6096), sequence (Q92753 whole entry, looked up, the tested form may be a part): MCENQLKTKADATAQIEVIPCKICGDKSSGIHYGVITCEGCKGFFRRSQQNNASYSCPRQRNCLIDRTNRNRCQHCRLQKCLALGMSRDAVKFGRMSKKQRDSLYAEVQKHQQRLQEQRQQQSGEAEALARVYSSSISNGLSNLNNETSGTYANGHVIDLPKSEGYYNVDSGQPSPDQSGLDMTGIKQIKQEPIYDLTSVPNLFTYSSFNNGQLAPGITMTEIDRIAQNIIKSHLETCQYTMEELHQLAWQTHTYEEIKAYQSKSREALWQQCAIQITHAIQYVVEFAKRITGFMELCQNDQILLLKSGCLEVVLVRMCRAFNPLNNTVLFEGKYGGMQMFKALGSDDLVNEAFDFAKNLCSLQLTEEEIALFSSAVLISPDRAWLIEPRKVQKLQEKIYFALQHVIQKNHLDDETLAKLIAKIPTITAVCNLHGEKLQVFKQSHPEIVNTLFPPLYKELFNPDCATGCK
How it was run: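 Transfect HepG2 with multiple GAL4-UAS reporter transcription units; dose chemicals for 24 h; isolate RNA, reverse-transcribe and PCR-amplify reporter sequences; label, digest and resolve fragments by capillary electrophoresis; fit increases relative to DMSO.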

[18] = target: human RAR-related Orphan Receptor gamma (RORg), RORC (gene 6097) (UniProt P51449); assay: ATG_RORg_TRANS: Attagene TRANS-FACTORIAL HepG2 Assay for human RAR-related Orphan Receptor gamma (RORg) (AID 2283011)
human RAR-related Orphan Receptor gamma (RORg), RORC (gene 6097), sequence (P51449 whole entry, looked up, the tested form may be a part): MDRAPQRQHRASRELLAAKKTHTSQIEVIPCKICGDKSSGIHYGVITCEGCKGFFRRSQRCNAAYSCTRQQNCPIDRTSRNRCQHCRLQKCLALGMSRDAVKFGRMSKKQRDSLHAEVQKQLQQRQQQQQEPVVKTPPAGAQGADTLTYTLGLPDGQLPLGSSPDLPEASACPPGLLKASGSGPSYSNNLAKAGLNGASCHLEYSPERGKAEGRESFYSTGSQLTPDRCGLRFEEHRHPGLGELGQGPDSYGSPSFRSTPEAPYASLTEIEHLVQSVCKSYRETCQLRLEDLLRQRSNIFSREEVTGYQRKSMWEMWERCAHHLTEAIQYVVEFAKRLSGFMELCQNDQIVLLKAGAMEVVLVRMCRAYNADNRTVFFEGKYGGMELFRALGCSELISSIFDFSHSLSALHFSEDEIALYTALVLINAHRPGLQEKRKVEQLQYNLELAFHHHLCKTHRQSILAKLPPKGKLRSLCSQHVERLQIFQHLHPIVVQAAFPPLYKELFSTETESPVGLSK
How it was run: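 Readout: reporter transcript induction (RT-PCR, fluorescent primer extension, capillary electrophoresis) after 24 h compound exposure of transiently transfected HepG2 cells carrying a RORg-Gal4 chimera and GAL4-UAS reporters; DMSO served as baseline, with increasing signal fitted.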

[19] = read-out: Monocyte Chemoattractant Protein-1 (MCP1), CCL2 (gene 6347); assay: BSK_4H_MCP1: BioMAP Diversity Plus: 4H Assay for Monocyte Chemoattractant Protein-1 (MCP1) Biomarker Activity (AID 2283018; active = hit-call score of the fitted dose curve at least 0.9, where 1 is the maximum; inactive = score below 0.9); details: primary human endothelial cells (HUVEC); actives raise or lower the signal
How it was run: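 Endothelial cells from umbilical vein were treated with test chemical, then after 24 h MCP-1 levels were quantified by ELISA; endpoint values came from bidirectional fitting with DMSO as baseline of activity.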

[20] = target: Retinoic acid receptor alpha (Homo sapiens) (UniProt P10276); assay: ATG_RARa_TRANS: Attagene TRANS-FACTORIAL HepG2 Assay for human Retinoic Acid Receptor alpha (RARa) (AID 2283005)
How it was run: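 HepG2 transiently transfected with multiplex GAL4-UAS reporter units including a human RARa–GAL4 chimera; 24 h compound exposure. Reporter mRNA quantified by RT-PCR, 6-FAM labeling and capillary electrophoresis; gain of signal versus DMSO.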

Measured: AC50

E-selectin (Homo sapiens), sequence (P16581 whole entry, looked up): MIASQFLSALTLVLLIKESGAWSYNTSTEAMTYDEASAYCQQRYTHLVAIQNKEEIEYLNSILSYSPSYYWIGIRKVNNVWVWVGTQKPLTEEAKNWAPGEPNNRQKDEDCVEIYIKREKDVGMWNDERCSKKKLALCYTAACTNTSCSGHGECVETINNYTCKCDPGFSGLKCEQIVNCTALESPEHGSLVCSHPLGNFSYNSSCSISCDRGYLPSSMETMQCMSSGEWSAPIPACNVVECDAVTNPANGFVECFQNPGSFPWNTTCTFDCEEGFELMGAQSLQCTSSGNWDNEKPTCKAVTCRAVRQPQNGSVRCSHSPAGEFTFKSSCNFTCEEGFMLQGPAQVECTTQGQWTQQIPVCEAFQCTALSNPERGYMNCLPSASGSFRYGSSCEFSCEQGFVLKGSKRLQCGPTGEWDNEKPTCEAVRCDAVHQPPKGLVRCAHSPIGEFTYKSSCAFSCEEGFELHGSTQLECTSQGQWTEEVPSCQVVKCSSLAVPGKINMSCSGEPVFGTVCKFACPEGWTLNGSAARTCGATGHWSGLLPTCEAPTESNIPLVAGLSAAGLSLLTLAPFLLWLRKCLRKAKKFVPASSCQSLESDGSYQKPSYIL

C=CC(=O)OCCCCCCCC(C)C
inactive: [1] | [2] | [3] | [5] | [6] | [7] | [10] | [11]
active: [4] 27.1 µM | [8] 20 µM | [9] 0.719 µM

CCOC(=O)C1=NN(c2ccc(Cl)cc2Cl)C(C)(C(=O)OCC)C1 (stereo unspecified)
active: [4] 87.1 µM | [5] 10.1 µM
not listed: [7] | [17] | [18] | [19] | [20]
inactive: all other assays above

CC(C)[N+](C)(CCOC(=O)C1c2ccccc2Oc2ccccc21)C(C)C
active: [4] 58.2 µM
not listed: [6] | [7] | [12] | [13] | [14] | [15] | [20]
inactive: all other assays above

Nc1cccc(N)n1
not listed: [5] | [15] | [16] | [17] | [20]
inactive: all other assays above

C=C(C)C(=O)OCCCCCCCCCCCC
active: [4] 122 µM | [7] 67.8 µM
not listed: [3] | [13] | [15] | [20]
inactive: all other assays above

C=CC(=O)NC(C)(C)C
inactive: [1] | [2] | [12] | [14] | [5] | [7] | [8] | [9] | [10] | [11]

CC/C=C\CCOC(=O)c1ccccc1O
inactive: [2] | [3] | [5] | [15] | [17] | [7] | [9]
active: [1] 20 µM | [4] 39.5 µM | [8] 32.9 µM | [10] 29.7 µM | [19] 10.9 µM | [11] 33.1 µM

Fc1ccc(Br)cc1
active: [7] 156 µM
not listed: [3] | [4] | [12] | [16] | [17] | [19]
inactive: all other assays above

Oc1c(Cl)cc(Cl)c(Cl)c1Cl
inactive: [3] | [20] | [5] | [15] | [6]
active: [1] 32.5 µM | [2] 27.2 µM | [12] 28.3 µM | [4] 27 µM | [8] 27.7 µM | [9] 29.2 µM | [10] 30.7 µM | [19] 27.9 µM | [11] 25 µM
